The source of these data is PubChem BioAssay (NCI).

Common to all, as to assay: NCI-60 one-dose screen, 48 h (100 = growth as untreated, 0 = no growth, -100 = all killed)
The test system of one assay is SK-MEL-2 melanoma. The note with it: 10 µM unless noted.
Another assay has as its system EKVX NSCLC. The note with it: 10 µM unless noted.
Another assay concerns SN12C renal. The note with it: 10 µM unless noted.
Another assay deals with UO-31 renal. To be noted: 10 µM unless noted.
A further assay relates to CAKI-1 renal. To be noted: 10 µM.
In the next assay the test system is CCRF-CEM leukemia. The note with it: 10 µM unless noted.
The next assay concerns MOLT-4 leukemia. The note with it: 10 µM unless noted.
In another assay the test system is SR leukemia. The note with it: 10 µM unless noted.
The test system of another assay is RPMI-8226 leukemia. The note with it: 10 µM unless noted.
The next assay has as its system OVCAR-8 ovarian. To be noted: 10 µM unless noted.
In the next assay the test system is OVCAR-4 ovarian. The note with it: 10 µM unless noted.
A further assay relates to SK-OV-3 ovarian. The note with it: 10 µM unless noted.
For the next assay, the system named is IGROV1 ovarian. To be noted: 10 µM unless noted.
The next assay relates to OVCAR-3 ovarian. To be noted: 10 µM unless noted.
A further assay relates to HS 578T breast. The note with it: 10 µM unless noted.
The test system of the next assay is NCI/ADR-RES ovarian. The note with it: 10 µM unless noted.
The next assay has as its system A498 renal. To be noted: 10 µM unless noted.
For another assay, the system named is OVCAR-5 ovarian. To be noted: 10 µM unless noted.
The next assay relates to TK-10 renal. To be noted: 10 µM unless noted.
The test system of another assay is ACHN renal. The note with it: 10 µM unless noted.

This is part of a sample that, as a whole, favours compounds with a hit. Of some 83,000 tested, about 20% had one in any assay.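 Step 1: grow cells in 96-well plates. Step 2: add test compound at a single concentration. Step 3: incubate 48 h. Step 4: record percent growth.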 Values without a mark were called inactive. Active and inactive are the calls of the source. The calls were made as follows: active = growth percent below 10; inactive = the rest.

Take `CC(CCC(=O)O)[C@H]1CCC2C3C(=O)C[C@@H]4CC(=O)CC[C@]4(C)C3CC(=O)[C@@]21C` (stereo not given in full): the growth in the assay on SK-MEL-2 melanoma is 128%; in the assay on EKVX NSCLC, 93.6%; in the assay with SN12C renal, 93.2%; with UO-31 renal it was 83.8%; in the assay on CAKI-1 renal, 84.7%; in the assay with CCRF-CEM leukemia, 103%. Also, the growth in the assay on MOLT-4 leukemia is 96.7%; with SR leukemia it was 97.4%; in the assay on RPMI-8226 leukemia, 98.8%; with OVCAR-8 ovarian, 103%; in the assay on OVCAR-4 ovarian, 112%; in the assay on SK-OV-3 ovarian, 106%. In addition, the growth is 105% in the assay with IGROV1 ovarian, 117% with OVCAR-3 ovarian, 105% in the assay with HS 578T breast and 99.7% in the assay with NCI/ADR-RES ovarian.

As to `COC(=O)/C=C/C(=O)c1cc(C)cc(C)c1O`, the growth with SK-MEL-2 melanoma was 99.2%; with EKVX NSCLC, 95.9%; in the assay on SN12C renal, 109%; with UO-31 renal it was 88%; in the assay with A498 renal, 105%; with CCRF-CEM leukemia, 90.3%. For the same compound, the growth in the assay with MOLT-4 leukemia is 89.8%; with SR leukemia it was 90%; with RPMI-8226 leukemia it was 104%; in the assay on OVCAR-8 ovarian it was 111%; in the assay on OVCAR-5 ovarian it was 98.9%; in the assay with OVCAR-4 ovarian, 101%. Further, the growth in the assay on SK-OV-3 ovarian is 104%; in the assay with IGROV1 ovarian, 106%; in the assay with OVCAR-3 ovarian, 102%; with HS 578T breast, 112%; with NCI/ADR-RES ovarian, 99.5%.

Turning to `Cc1nc(-c2ccc(Cl)cc2)ccc1NC(=O)Nc1cccc(C(F)(F)F)c1`, the growth was 95.4% with SK-MEL-2 melanoma; 101% in the assay on EKVX NSCLC; 93.7% with SN12C renal; 90.8% with UO-31 renal; 95.2% with A498 renal; 78.6% in the assay with CCRF-CEM leukemia. In addition, the growth is 88.2% with MOLT-4 leukemia; 59.6% with SR leukemia; 85.3% with RPMI-8226 leukemia; 98.9% with OVCAR-8 ovarian; 121% in the assay on OVCAR-5 ovarian; 108% in the assay on OVCAR-4 ovarian. In addition, the growth in the assay on SK-OV-3 ovarian is 110%; in the assay on IGROV1 ovarian it was 111%; in the assay with OVCAR-3 ovarian, 111%; in the assay with HS 578T breast, 103%; in the assay on NCI/ADR-RES ovarian, 98.1%.

With `COc1cc(Nc2ncccc2C(=O)Nc2nc3ccc(F)cc3s2)cc(OC)c1OC`, the growth in the assay with SK-MEL-2 melanoma is 75.3%; in the assay with EKVX NSCLC it was 22%; with SN12C renal, 63.2%; with TK-10 renal, 114%; with ACHN renal, 79.9%; in the assay with CAKI-1 renal it was 18.4%. The growth in the assay with A498 renal was 62.2%; with CCRF-CEM leukemia it was 29.7%; in the assay with MOLT-4 leukemia it was 74.5%; in the assay on SR leukemia it was 104%; in the assay on OVCAR-8 ovarian, 91.2%; in the assay on OVCAR-5 ovarian, 105%. Moreover, the growth was 5% (active) with OVCAR-4 ovarian; 91.7% in the assay on SK-OV-3 ovarian; 74.5% with IGROV1 ovarian; 55.6% in the assay on OVCAR-3 ovarian; 72.8% in the assay on HS 578T breast; 67.2% in the assay on NCI/ADR-RES ovarian.

`CCCCCCCCCCCC(=O)OCCNC(=O)C[n+]1ccccc1`: the growth with SK-MEL-2 melanoma is 97.7%; in the assay with EKVX NSCLC it was 91.8%; with SN12C renal it was 102%; with UO-31 renal it was 83%; in the assay on ACHN renal, 99.9%; in the assay on CCRF-CEM leukemia, 98.1%. The growth was 104% in the assay on MOLT-4 leukemia; 104% in the assay with SR leukemia; 100% with RPMI-8226 leukemia; 97.4% in the assay on OVCAR-8 ovarian; 113% with OVCAR-5 ovarian; 105% in the assay on OVCAR-4 ovarian. Besides, the growth in the assay on SK-OV-3 ovarian is 96.7%; in the assay with OVCAR-3 ovarian, 115%; with HS 578T breast it was 139%; in the assay with NCI/ADR-RES ovarian it was 113%.

In the case of `CCCCN(CCCC)c1ccc(C(=N)c2ccc(N(C)C)cc2)cc1`, the growth with SK-MEL-2 melanoma is -69.6% (active); in the assay on EKVX NSCLC, -11.9% (active); with SN12C renal it was -30% (active); with TK-10 renal it was -5.56% (active); with ACHN renal, -2.72% (active); in the assay on CAKI-1 renal it was -28.9% (active). The growth in the assay with A498 renal is 9.81% (active); in the assay on CCRF-CEM leukemia, 1.04% (active); in the assay with MOLT-4 leukemia it was 1.79% (active); in the assay on SR leukemia, -44.4% (active); in the assay with RPMI-8226 leukemia, -43.3% (active); in the assay on OVCAR-8 ovarian it was -15.4% (active). In addition, the growth in the assay on OVCAR-5 ovarian was -2.12% (active); with OVCAR-4 ovarian, 7.13% (active); in the assay with SK-OV-3 ovarian, -7.53% (active); with HS 578T breast, -68.9% (active); with NCI/ADR-RES ovarian it was -47.4% (active).

As to `C=C1C(=O)O[C@H]2[C@H]1CC/C(CNC(=O)/C1=C/CC[C@@]3(C)O[C@H]3[C@H]3OC(=O)C(=C)[C@@H]3CC1)=C\CC[C@@]1(C)O[C@@H]21`, the growth is 88.7% in the assay with SK-MEL-2 melanoma; 86.2% in the assay on EKVX NSCLC; 96.7% in the assay with SN12C renal; 102% in the assay with TK-10 renal; 97.6% with ACHN renal; 94.6% with A498 renal. For the same compound, the growth was 42.6% in the assay on CCRF-CEM leukemia; 93.5% with MOLT-4 leukemia; 92.4% with SR leukemia; 78.8% in the assay with RPMI-8226 leukemia; 92.2% in the assay on OVCAR-8 ovarian; 111% in the assay with OVCAR-5 ovarian. The growth with OVCAR-4 ovarian was 86.9%; with SK-OV-3 ovarian, 89.8%; in the assay on IGROV1 ovarian, 102%; in the assay with OVCAR-3 ovarian it was 85.1%; in the assay on HS 578T breast, 112%; in the assay with NCI/ADR-RES ovarian, 99.7%.

Take `CNCCCOc1c(Br)cc(CCNC(=O)/C(Cc2ccc(OC)c(Br)c2)=N/O)cc1Br`: the growth was 40% in the assay with SK-MEL-2 melanoma; 65.5% with EKVX NSCLC; 57.6% in the assay on SN12C renal; 41.7% in the assay with UO-31 renal; 39.4% in the assay with A498 renal; 31.6% in the assay on CCRF-CEM leukemia. Moreover, the growth is 10.3% in the assay with MOLT-4 leukemia; -30.7% (active) in the assay with SR leukemia; 8.44% (active) with RPMI-8226 leukemia; 73.2% in the assay on OVCAR-8 ovarian; 86.7% in the assay on OVCAR-5 ovarian; 27.9% with OVCAR-4 ovarian. For the same compound, the growth with SK-OV-3 ovarian is 63.4%; in the assay with IGROV1 ovarian, 49.5%; with OVCAR-3 ovarian, 65.5%; in the assay with HS 578T breast, 37.6%; with NCI/ADR-RES ovarian, 81.3%.

Take `O=C(NOC1OC(CO)C(O)C(O)C1O)Nc1ccccc1` (stereo not given): the growth with SK-MEL-2 melanoma is 98.3%; in the assay on EKVX NSCLC, 102%; in the assay on SN12C renal, 91.6%; with TK-10 renal, 109%; in the assay on ACHN renal it was 101%; in the assay on CAKI-1 renal, 92.1%. In addition, the growth in the assay on A498 renal is 120%; with CCRF-CEM leukemia it was 91%; with MOLT-4 leukemia, 79.7%; with SR leukemia, 75.2%; with RPMI-8226 leukemia it was 87.3%; in the assay on OVCAR-8 ovarian, 103%. For the same compound, the growth in the assay with OVCAR-5 ovarian was 100%; in the assay with OVCAR-4 ovarian it was 105%; with SK-OV-3 ovarian, 95.7%; in the assay on IGROV1 ovarian, 111%; in the assay on OVCAR-3 ovarian, 105%; in the assay on HS 578T breast it was 103%. In the assay with NCI/ADR-RES ovarian, the growth is 109%.
